The list is not random: actives were taken first. Their share in the collection is about 17%.
TDP1 cell CPT – growth inhibition of DT40 Tdp1-/-;hTDP1 cells with camptothecin (screen for TDP1 inhibitors) | Potency, µM (top dose mostly 46.2 µM), for inactives: at the highest dose activity change, negative = growth inhibition, actives largely listed as inhibitors | hit rate 12% among 420,000 | AID 686979 | chicken DT40 Tdp1-/-;hTDP1 cells + 20 nM CPT, ATP luminescence, 48 h; also: % is scaled to controls: 0 for no effect and ±100 for the full control effect; nearly all actives have a fitted effect of over 55% in size
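Cell growth measured by CellTiter-Glo luminescence after a minimum 48 h, 37 C compound exposure with 20 nM CPT in Tdp1-knockout DT40 cells stably expressing hTDP1, seeded 400/well; qHTS titration format.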
HepG2 viability – kills HepG2 cells in TGF-b inhibitor counter-screen; HepG2 CAGA-GFP viability, ATP luminescence, 18 h; Potency, µM (top dose mostly 46.1 µM), for inactives: at the highest dose activity change, negative = cytotoxicity, most hits filed as cytotoxic; hit rate 0.76% among 410,000; AID 588856
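HepG2 CAGA-GFP cells (1000/well, DMEM with 1% FBS) received compound, then TGF-beta at 500 pg/mL final, and were incubated 18 hours at 37 degrees C. Viability was read by CellTiter-Glo luminescence. Media-only wells were set as complete cell-killing and DMSO as no toxicity.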
TGFb inhibitor – inhibitors of TGF-b signaling; Potency, µM (titrated, usually from 46.1 µM), for the others: at the top dose activity, negative = inhibition, most hits filed as inhibitors; AID 588855; HepG2 CAGA-GFP TGF-b/SMAD3 reporter, GFP fluorescence, 18 h; TGF-beta stimulated, 500 pg/mL final; hit rate 1.2% among 410,000; also: % is scaled to controls: 0 for no effect and ±100 for the full control effect; nearly all actives have a fitted effect of over 65% in size
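Inhibition was scored as loss of TGF-beta-induced (500 pg/mL final, 18 hours, 37 degrees C) GFP in HEPG2 cells carrying a CAGA-GFP reporter, in DMEM with 1% FBS. Well GFP was summed per cell; Activity was normalised to unstimulated and stimulated DMSO wells, then concentration-response fitting.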
TDP1 cell noCPT – qHTS for Inhibitors of human tyrosyl-DNA phosphodiesterase 1 (TDP1): qHTS in cells in absence of CPT | Potency, µM (titrated, usually from 46.2 µM), without a hit: at the top dose activity change, negative = growth inhibition, hits mostly inhibitors | AID 686978, 2013 | DT40 Tdp1-/- hTDP1 cells, no CPT, ATP luminescence, 48 h | hit rate 15% among 420,000; also: % is scaled to controls: 0 for no effect and ±100 for the full control effect; nearly all actives have a fitted effect of over 55% in size
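Growth kinetics read by CellTiter-Glo luminescence after ≥48 hr at 37 °C. Cells: DT40 Tdp1-/- stably carrying human TDP1, 400 per well, compound exposure in the absence of CPT (DMSO vehicle).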
HT1080NT lethal – kills 2HG-producing HT-1080-NT fibrosarcoma cells | HT-1080-NT fibrosarcoma viability, CellTiter-Glo ATP luminescence, 48 h | Potency, µM (titrated, usually from 46.1 µM), inactives show top-dose activity, negative = less viability, usual class: cytotoxic | hit rate 1.6% among 360,000;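 also: NT is the 2HG producing partner of a matched IDH1 knockdown line; 0% = DMSO-treated cells and -100% = media-only wells without cells; nearly all actives have a fitted effect of over 55% in size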
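750 cells/well, RPMI + 5% FBS; 2 h settle, compound pin-transfer, 48 h at 37 degrees C. CellTiter-Glo 10 min RT, luminescence. Normalized to DMSO and media-only wells.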
HT1080 IDH1KD tx – toxicity to HT-1080 IDH1 knockdown cells (counter line); hit rate 2% among 360,000; Potency, µM (highest dose often 46.1 µM), inactives show at the top dose activity, negative = toxicity, usual class: cytotoxic; HT-1080 IDH1 knockdown viability, ATP luminescence, 48 h;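 also: 0% = DMSO wells and -100% = cell-free medium wells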
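HT-1080-IDH1KD cells (IDH1 knocked down), 750/well in RPMI with 5% FBS, treated with compound 48 h at 37 degrees C. Viability by CellTiter-Glo luminescence, normalised to DMSO and no-cell wells; concentration-response curves classed.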
* hit, by the source's call; ? = inconclusive; . = no result given; [ ] = another dose, or the depositor's remark. Calls follow the shape of the dose curve; as a rule, active = well fitted curve in the direction sought with a large enough effect; inconclusive = small, poorly fitted or top-dose-only effect, or another doubt; inactive = no such curve, though single readings can be large; an effect the other way counts as inactive or inconclusive. Potency is read from the fitted curve at half-maximal effect.

SMILES	TDP1 cell CPT	HepG2 viability	TGFb inhibitor	TDP1 cell noCPT	HT1080NT lethal	HT1080 IDH1KD tx
CN(C)c1ccc(CNC(=O)CCCn2ccc3cc(S(=O)(=O)N4CCCC4)ccc32)cc1	?	-27.3%	0.0%	18.4µM*	.	.
CCOC(=O)c1c(C)c(-c2ccccc2)n(CC(=O)Nc2ccc(OCC)cc2)c1C	-2.8%	13.8%	-0.7%	-28.7%	.	.
CC(Cc1ccc(Cl)cc1)N1CCC(n2nccc2NC(=O)C2CCCC2)CC1 (stereo not drawn)	?	-42.3%	?	?	?	-22.9%
CC(C)CCC(O)(c1ccccc1)C(CN1CCOCC1)c1ccccc1 (stereo not drawn)	18.4µM*	-33.1%	?	16.4µM*	?	?
COc1cc2cc(CN(CCc3cccc(C)c3)C(=S)NCCCN(C)C)c(=O)[nH]c2cc1OC	-28.6%	-103.2%	?	?	-14.3%	-0.3%
Cc1ccc(NC(=O)c2nc(S(=O)(=O)Cc3ccccc3)ncc2Cl)cc1	1.46µM*	22.4µM*	?	0.92µM*	18.4µM*	6.51µM*
O=C(CCc1nnc2n(Cc3ccccc3Cl)c(=O)c3ccccc3n12)Nc1ccc(F)c(F)c1	23.1µM*	-8.2%	-4.1%	20.6µM*	.	.
CSc1ncc(C(=O)Nc2cc(C)cc(C)c2)c(-c2ccccc2)n1	-28.3%	-17.8%	-17.5%	?	.	.
COc1ccc(CN(C(=O)c2ccccc2F)C2CCS(=O)(=O)C2)cc1 (stereo not drawn)	-2.5%	-4.3%	1.5%	-11.1%	.	.
O=C(Nc1cccnc1)c1ccc(COc2ccccc2Cl)o1	18.4µM*	-39.3%	-2.1%	20.6µM*	?	20.6µM*
COc1ccc(-c2nn(CCC#N)cc2C(=O)Nc2cccc(C(=O)O)c2)cc1OC	-1.3%	5.9%	-13.9%	2.4%	11.1%	5.6%
Cc1cc(C(=O)N2CCN(c3ccc(F)cc3)CC2)c2c(C)nn(-c3cccc(Cl)c3C)c2n1	20.6µM*	3.4%	-0.6%	14.6µM*	.	.
CCOc1ccc(NC(=O)c2sc3nc4c(c(-c5ccccc5)c3c2N)C(=O)CC(C)(C)C4)cc1	?	-2.1%	-4.6%	-19.4%	.	.
CCCCOC(=O)c1nc[nH]c1C(=O)OCCCC	7.1%	-4.0%	-5.7%	4.8%	3.8%	-6.1%
Cc1ccc(CNC(=O)NC23CC4CC(CC(C4)C2)C3)cc1	23.1µM*	-11.3%	-1.8%	?	-0.4%	15.9%
COc1cc(NC(=O)c2cc(C)nc3c2c(C)nn3-c2ccccc2Cl)cc(OC)c1	?	-30.4%	?	23.1µM*	.	.
CC1CCCC(C)N1C(=O)COC(=O)CNC(=O)c1ccccc1 (stereo not drawn)	-4.5%	7.4%	-1.0%	-13.3%	0.6%	6.5%
CC1=C(C(=O)OC2CCCCC2)C(c2ccc(C)o2)C2=C(CC(C)(C)CC2=O)N1 (stereo not drawn)	18.4µM*	8.8%	?	?	9.3%	2.6%
O=C(Nc1ccccc1)N1CCN(c2cccc(C(F)(F)F)c2)CC1	20.6µM*	-20.3%	2.0%	11.6µM*	-2.3%	0.0%
Cc1c(CN2CCCC(CO)(Cc3cccc(Cl)c3)C2)cnn1C (stereo not drawn)	-21.9%	-10.3%	16.6%	11.7%	2.6%	4.1%
CC1CCCN(Cc2c(O)ccc3c(=O)c(-c4ccc(Cl)cc4)c(C(F)(F)F)oc23)C1 (stereo not drawn)	3.6%	-0.6%	5.8%	-3.1%	.	.
O=C(O)CC(NS(=O)(=O)c1ccc(Cl)s1)c1ccccc1 (stereo not drawn)	1.1%	-6.0%	-0.2%	27.8%	.	.
COc1ccc(B(O)O)cc1	-10.1%	18.7%	6.7%	-1.4%	.	.
O=C(Nc1ccccc1)c1nnsc1S(=O)c1ccc(Cl)cc1 (stereo not drawn)	0.581µM*	-88.6%	?	0.82µM*	?	-22.3%[9.24 µM]
COCC(CN1CCN(C2=NS(=O)(=O)c3ccccc32)CC1)OC(=O)c1ccc(OC)cc1 (stereo not drawn)	-0.8%	1.2%	-15.8%	-3.4%	-6.9%	-12.2%
SMILES	TDP1 cell CPT	HepG2 viability	TGFb inhibitor	TDP1 cell noCPT	HT1080NT lethal	HT1080 IDH1KD tx
COc1ccc(C)cc1NS(=O)(=O)c1ccc2c3c(cccc13)C(=O)N2	4.11µM*	-61.2%	?	?	.	.
CN1C(=O)/C(=C/c2cccc(Cl)c2)Sc2ccc(C(=O)N3CCOCC3)cc21	?	-1.3%	-2.6%	?	-8.3%	-11.4%
O=C(OCCc1ccccc1)c1cc(O)c(O)c(O)c1	18.4µM*	-28.6%	-27.8%	23.1µM*	-13.6%	-22.4%
O=C(Nc1ccccc1)c1nc[nH]c1C(=O)Nc1ccccc1F	?	-13.1%	-1.4%	11.6µM*	11.5%	4.6%
COc1ccc(Cl)cc1NC(=S)NC(=O)c1ccco1	?	1.8%	?	-25.6%	0.0%	-17.7%
Cc1ccc(OCc2ccc(C#N)cc2)c(C(=O)c2cc(C#N)c(=O)n(C3CC3)c2)c1	-13.0%	-14.2%	-5.4%	-14.4%	-2.6%	5.2%
COC(=O)Cc1ccc(OC2(C)CCN(Cc3ccc(-c4ccccn4)cc3)C2)cc1 (stereo not drawn)	?	-21.4%	-10.3%	?	?	-23.2%
CCOC(=O)C1(Cc2cccc(OC)c2)CCN(Cc2cnc(C)s2)CC1	-3.4%	1.3%	-7.3%	?	-2.1%	-6.3%
COCCNc1nc(NCc2cccc(OC)c2)c2sc(-c3ccccc3)cc2n1	18.4µM*	11.2µM*	?	13µM*	?	?
Cc1ccc(-c2cc(C(=O)N3CCN(c4ccccc4)CC3)c3ccccc3n2)cc1C	?	-27.0%	?	16.4µM*	.	.
Nc1nc(=O)n(C2CC(O)C(CO)O2)cc1Cl (stereo not drawn)	?	-2.5%	-5.4%	-25.8%	?	5.6%
CN(C(=O)c1cnn(-c2nccc(-c3ccccc3C(F)(F)F)n2)c1C1CC1)C1CCOC1 (stereo not drawn)	?	.	.	-17.1%	.	.
O=C(Nc1ccc(F)c(Cl)c1)c1ccc2sc([C@H]3C[C@H](O)[C@@H](CO)O3)nc2c1	18.4µM*	-35.5%	?	20.6µM*	-14.2%	?
COC(=O)/C=C\c1cc(O)ccc1O	0.596µM*	.	.	0.596µM*	.	.
CC1(C(=O)NCc2ccccc2Br)CCN1Cc1ccc2ccccc2c1 (stereo not drawn)	20.6µM*	-37.7%	?	?	-22.4%	?
Cc1ccc(-n2nc(-c3ccco3)cc2C(=O)O)c(C)c1	16.2%	22.0%	-9.8%	-3.4%	13.1%	7.7%

Screens deposited in PubChem by National Center for Advancing Translational Sciences (NCATS).
